This is a sample that favours compounds with a hit; in the whole collection about 12% have one here.
Cl transport mod: KCC2 (human) Cl- transport modulation; actives 2.2% (n = 190,000); KCC2 cells, thallium flux FluoZin-2 fluorescence; B-score of Tl+ flux slope (higher = more flux/activation; lower = inhibition) at 10 µM; Q9H2X9;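 active = thallium flux slope and its plate-corrected score both differing from the plate sample mean at a set confidence after two filtering rounds, in either direction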;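 note: slope of fluorescence scaled to starting intensity during 10 to 20 s after thallium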
Lmaj promast: Leishmania major promastigote growth inhibition | inhibition, % at 10 µM | AID 1063 | Leishmania major promastigotes, resazurin fluorescence viability | actives 9% (n = 200,000); in the data active = inhibition above about 50%;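 note: promastigotes grown with compound for 44 hours at 28 °C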
WT yeast gro inh: growth inhibition of WT yeast, mitochondrial fusion screen; actives 2.1% (n = 190,000); mitochondrial fusion phenotypic screen, WT strain; inhibition, % at 10 µM; in the data active = inhibition above about 58%; tested in S. cerevisiae
Insulin prom inh: TRM-6 insulin promoter activity inhibition; TRM-6 cells (human fetal islet line), insulin promoter-eGFP reporter, imaging; reporter expression induced with tamoxifen; inhibition, % at 2 µM; actives 0.9% (n = 130,000); AID 1273;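 active = inhibition above the mean plus 3 SD, with well images judged a real hit on visual review, cut at about 60% in these data, passing the limit was not always enough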
ROMK mod: human ROMK K+ channel modulation, primary screen | B-score at 10 µM | Tet-inducible ROMK, thallium flux fluorescence; actives lie on both sides | actives 2% (n = 130,000);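 active = signal ratio slope over the read window, or its plate-corrected B-score, at least 3 SD from the plate mean, either direction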;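 note: B-score of the F/F0 ratio slope over 7 to 12 s after thallium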
Target sequence (P48048 whole entry, looked up): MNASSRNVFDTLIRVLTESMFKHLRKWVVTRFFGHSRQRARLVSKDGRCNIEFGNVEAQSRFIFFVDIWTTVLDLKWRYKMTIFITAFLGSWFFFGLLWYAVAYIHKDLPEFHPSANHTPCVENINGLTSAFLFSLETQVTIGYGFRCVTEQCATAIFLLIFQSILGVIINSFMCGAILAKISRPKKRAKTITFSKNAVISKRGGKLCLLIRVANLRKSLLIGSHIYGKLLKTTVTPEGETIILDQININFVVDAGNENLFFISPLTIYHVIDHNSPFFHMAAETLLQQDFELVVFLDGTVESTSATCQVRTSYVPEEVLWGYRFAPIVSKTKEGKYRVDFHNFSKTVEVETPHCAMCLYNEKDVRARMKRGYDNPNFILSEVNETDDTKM
Ins promoter up: MIN6 insulin promoter up-regulation | MIN6 insulin promoter-GFP reporter, high-content imaging; stronger effect = higher value | z-score at 5 µM | actives 0.3% (n = 190,000) | AID 1625;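 active = z-score above 3 at 5 µM with at least 500 cells counted in the well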
ROMK hit retest: confirmation of human ROMK potassium channel modulators | actives 54% (n = 3,000) | normalized thallium flux (F/F0 slope) at 10 µM | ROMK thallium flux, fluorescence ratio; stronger effect = lower value | shares compounds with ROMK mod;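 active = Flux at 10 µM at least 3 SD below or above vehicle control mean in one or both replicates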
Starred values were filed as active, the others as inactive; i = inactive; ? = inconclusive; · = no result given.

SMILES | Cl transport mod | Lmaj promast | WT yeast gro inh | Insulin prom inh | ROMK mod | Ins promoter up | ROMK hit retest
CCOc1ccccc1N(CC(=O)NCC1CCCO1)C(=O)CNS(=O)(=O)c1ccccc1 (stereo not given) | -0.2 | 3 | -7 | · | 0.94 | -0.54 | ·
CCOC(=O)Cn1nnnc1C(CC)N(Cc1cccs1)Cc1cc2cc(C)ccc2[nH]c1=O (stereo not given) | -0.25 | 95* | -27 | · | -4* | -0.33 | 0.072
COc1cc(/C=C2\SC(=S)N(Nc3ncc(C(F)(F)F)cc3Cl)C2=O)ccc1O | -0.65 | 23 | 83* | 49 | -3.7* | -0.21 | 0.064*
O=C(c1ccco1)N1CCN(c2ncnc3c2nnn3Cc2ccccc2Cl)CC1 | 0.41 | 3 | 17 | -6 | -5.1* | -1 | 0.07
CCOc1ccc2[nH]c(=O)c(CN(Cc3ccco3)C(CC)c3nnnn3Cc3ccccc3)cc2c1 (stereo not given) | 1.5 | 41 | 23 | · | · | · | 0.074
O=C(CCN1C(=O)C2C3C=CC(C3)C2C1=O)N1CCN(c2ccc([N+](=O)[O-])cc2)CC1 (stereo not given) | 0.045 | -10 | -6 | -25 | -2.2 | -0.25 | 0.088
CNC(=O)/C(C#N)=C/c1c(N(Cc2ccccc2)Cc2ccccc2)nc2c(C)cccn2c1=O | -1.2 | 72* | 37 | · | · | -0.79 | 0.059*
CCN(c1ccccc1)S(=O)(=O)c1ccc(OC)c(NC(=O)CNCCc2ccccc2)c1 | -1.1 | 52* | 13 | 39 | -6.6* | 1 | 0.05*
COc1cc([N+](=O)[O-])ccc1N/C=C/C(=O)c1cccs1 | -1.2 | 0 | 19 | -71 | · | -0.33 | 0.053*
Cc1ccoc1C(=O)N1CCCCC1C(=O)O (stereo not given) | 1.3 | 0 | -4 | 38 | 0.024 | -0.65 | ·
O=[N+]([O-])c1ccc2c(c1)nc1n2CCN(C2CCCCC2)C1 | -0.039 | 25 | -3 | · | -5.9* | -0.04 | 0.053*
CCOC(=O)C1CCCN(Cc2cc(Br)ccc2OC)C1 (stereo not given) | -0.16 | 7 | 8 | · | · | 0.98 | ·
COc1cccc(C(=O)N2CCN(Cc3nc(CC4CC4)no3)CC2)c1 | -0.043 | · | · | · | · | 0.48 | ·
Cn1c(Cn2c(=O)sc3ccccc32)nnc1SCC(=O)NCC1CCCO1 (stereo not given) | 0.53 | -6 | -7 | · | · | -0.5 | ·
COCCNC(=O)C(c1ccncc1)N(C(=O)Cn1nnc2ccccc21)c1ccc(OC)cc1 (stereo not given) | 0.57 | -5 | -1 | 11 | 0.32 | -0.35 | ·
CCOC(=O)C1CCCN(C(=O)c2cnn3c(C(F)F)cc(-c4ccc(C)cc4)nc23)C1 (stereo not given) | · | 98* | 14 | · | · | 0.12 | 0.073
C=CCNC(=O)c1onc(CSc2cccc(OCC)c2)c1C(=O)O | 0.81 | -12 | 11 | 16 | · | -0.98 | ·
CC1(C)CC(N=C2C([N+](=O)[O-])=CC=C3C2=NC2(CCCCC2)N3O)CC(C)(C)N1 | 0.48 | · | · | · | · | 0.55 | 0.076
CCC1Oc2ccc(C)cc2N(CC(=O)N(Cc2ccc(C)o2)C2CCCC2)C1=O (stereo not given) | -0.72 | 21 | 65* | -256 | -4.3* | · | 0.065*
CCn1cc(C(=O)N2CCN(c3ccc(F)cc3)CC2)c2cc(OC)c(OC)cc2c1=O | -0.27 | -1 | -17 | 58 | -0.32 | -0.23 | 0.078
CC1CC(N(C(=O)C2CC2)c2ccccc2)c2ccccc2N1C(=O)C1CC1 (stereo not given) | -1.6 | -2 | 1 | 12 | -3.4* | -0.57 | 0.058*
Cc1[nH]c2ccc(OC(=O)N3CCOCC3)cc2c1C(=O)OC(C)C | · | 8 | -11 | -46 | · | · | ·
O=[N+]([O-])c1ccc(Cl)c(/C=N/N2CCN(Cc3ccccc3Cl)CC2)c1 | · | 2 | 26 | · | 0.52 | 0.06 | ·
COC(=O)CSc1nnc(-c2ccc(NS(=O)(=O)c3ccccc3)cc2)o1 | -0.12 | -4 | 15 | · | -3.5* | 0.55 | 0.056*
CCCS(=O)(=O)c1c(S(=O)(=O)CCC)c2ccc(C(N)=O)cn2c1C(=O)c1ccc(OC)cc1 | 0.047 | -7 | -8 | 11 | -2.7 | · | 0.061*
SMILES | Cl transport mod | Lmaj promast | WT yeast gro inh | Insulin prom inh | ROMK mod | Ins promoter up | ROMK hit retest
CCOC(=O)c1c(N/N=C/c2cccnc2)n[nH]c1C | -0.11 | · | · | · | · | 0.72 | ·
COc1ccccc1-n1c(SCC(=O)N2CCc3ccccc32)nc2c(c1=O)SCC2 | -2.6 | 12 | -21 | · | · | · | 0.058*
O=C(CCC1N=C2c3ccccc3N=C(SCc3ccc(Cl)cc3)N2C1=O)NCc1ccco1 (stereo not given) | · | 24 | 9 | -35 | -4.1* | -0.79 | 0.061*
NCCOc1ccc(C23CC4CC(CC(C4)C2)C3)cc1 | 0.31 | 101* | 97* | · | -2.9* | -0.06 | 0.063*
NC(=O)c1cc(-c2ccccc2)nc(Oc2ccccc2)n1 | 0.04 | 3 | 12 | -100 | -3.6* | -0.16 | 0.077
Cc1nc2ncccn2c1-c1csc(Nc2ccc(N(C)C)cc2)n1 | -1.4 | 44 | 5 | -42 | 7.2* | -1.1 | 0.093
C=CCn1c(=O)/c(=C2/Sc3cc(OC)ccc3N2C)s/c1=C1\C(=O)N(CC)C(=S)N1C | · | -3 | 11 | -75 | 0.52 | -0.03 | ·
COc1ccc(-c2cc(CNS(=O)(=O)c3ccccc3)on2)cc1 | -0.016 | -1 | 7 | 9 | -0.16 | 0.63 | ·
C/C(Cl)=C\Cn1c(N2CCCC2)nc2c1c(=O)[nH]c(=O)n2C | · | 3 | -7 | 24 | · | 0.06 | 0.076
O=C(OCC(=O)C12CC3CC(CC(C3)C1)C2)c1cccnc1 | 1.1 | 11 | 2 | 17 | -1.7 | 0.53 | ·
COC(=O)C/C(O)=C(/N=Nc1cccc(C(F)(F)F)c1)C(=O)OC | -0.95 | 15 | 6 | 9 | -0.69 | 1.4 | ·
Cc1ccc(C(=O)Cn2nnc(-c3ccccc3)n2)cc1 | -1.9 | · | · | · | · | 0.37 | ·
CCOc1cc2oc(=O)c3c(c2cc1Cl)CCC3 | 0.31 | -8 | 3 | -29 | 0.37 | -0.1 | 0.086
O=C(NC(NC(=S)Nc1cccc(C(=O)O)c1)C(Cl)(Cl)Cl)OCc1ccccc1 (stereo not given) | -0.7 | -5 | 2 | 33 | 0.43 | -0.03 | ·
Cc1ccccc1C(=O)NNC(=S)Nc1cccc(C(F)(F)F)c1 | -0.012 | 0 | -10 | 11 | · | -0.06 | 0.064*
COc1cccc(CNCCc2c[nH]c3ccccc23)c1OCc1ccccc1 | 0.58 | 99* | 32 | · | · | -1.4 | 0.059*
Cc1ccc(/C=C(/C#N)C(=O)NC(C)c2ccccc2)o1 (stereo not given) | -0.047 | 15 | 3 | -14 | -0.051 | 0.54 | ·
O=C(O)COc1ccccc1/C=N/NC(=O)c1cc(-c2ccccc2)nc2ccccc12 | 0.1 | · | · | · | 0.5 | · | ·
COCCC1CCCCN1Cc1cn(-c2ccccc2)nc1-c1ccc2c(c1)OCO2 (stereo not given) | -0.41 | 28 | 12 | · | -4.9* | -1 | 0.052*
COc1ccc(C(=O)OCCNC(=O)c2c(Cl)nc3ccccn23)cc1 | 0.24 | 0 | 8 | -15 | · | -0.45 | 0.059*
COC(=O)C1=C(N)Oc2cc(C)[nH]c(=O)c2C1c1ccncc1 (stereo not given) | · | -3 | -9 | -17 | 0.45 | -0.04 | ·
CCN(CC)C(=S)Nc1ccc(C(=O)OC)cc1 | -0.016 | 9 | 5 | · | 0.081 | -0.4 | ·
Cc1ccc(S(=O)(=O)NC2=NCN(C3CCCCC3)CN2)cc1 | -0.28 | -1 | 33 | -125 | · | 0 | ?
